SRC2 TRFRET art: TR-FRET artefact, counter-screen to PPARgamma/SRC-2 agonist assay; stronger effect = higher value; TR-FRET ratio at 8 µM; 200,000 compounds, 0.4% hits
PPARg SRC-2 ag: promotes SRC-2 coactivator recruitment by human PPARgamma; P37231; PPARgamma LBD-SRC-2 recruitment, biochemical; activation, % at 8 µM; 200,000 compounds, 0.34% hits; AID 1032; in the data active means activation above about 22%
Target sequence (P37231 whole entry, looked up, the tested form may be a part): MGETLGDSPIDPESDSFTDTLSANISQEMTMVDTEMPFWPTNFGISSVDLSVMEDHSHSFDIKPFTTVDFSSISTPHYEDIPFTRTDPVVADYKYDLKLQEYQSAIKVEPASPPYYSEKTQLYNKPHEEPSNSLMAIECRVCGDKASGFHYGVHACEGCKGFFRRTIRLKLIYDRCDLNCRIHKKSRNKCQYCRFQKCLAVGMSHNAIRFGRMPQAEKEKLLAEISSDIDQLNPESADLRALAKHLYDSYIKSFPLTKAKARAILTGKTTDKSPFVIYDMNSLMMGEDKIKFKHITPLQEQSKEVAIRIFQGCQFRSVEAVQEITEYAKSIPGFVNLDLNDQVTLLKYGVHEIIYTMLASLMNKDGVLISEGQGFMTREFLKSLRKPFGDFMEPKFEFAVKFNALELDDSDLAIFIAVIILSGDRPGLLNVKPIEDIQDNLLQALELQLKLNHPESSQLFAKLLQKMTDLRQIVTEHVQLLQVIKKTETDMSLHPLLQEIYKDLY
PPARg SRC1 recr: agonists of human PPARgamma SRC-1 coactivator recruitment. PPARgamma-SRC-1 coactivator recruitment biochemical assay. activation, % at 8 µM. 200,000 compounds, 0.41% hits. P37231; in the data active means activation above about 19%
SRC1 TRFRET art: TR-FRET artefact, counter-screen to PPARgamma/SRC-1 agonist assay; AID 1051; 99,000 compounds, 0.34% hits; TR-FRET ratio at 8 µM; TR-FRET detection artefact counter-screen, emission ratio; stronger effect = higher value; in the data active means TR-FRET ratio above about 2300
PPARg SRC3 recr: promotes SRC-3 coactivator recruitment by human PPARgamma; activation, % at 8 µM; P37231; biochemical PPARgamma/SRC-3 coactivator recruitment assay; 200,000 compounds, 0.26% hits; in the data active means activation above about 23%
SRC3 TRFRET art: counter-screen for PPARgamma SRC-3 recruitment agonists: TR-FRET artefact. PPARgamma/SRC-3 format; stronger effect = higher value. TR-FRET ratio at 8 µM. 99,000 compounds, 0.39% hits
Numbers stand for hits; . = inactive; / = no result given. In the library only some 0.84% were active in any assay of this set; here they are far more common. Unless noted, no stated cut-off is given here; in the data, active means TR-FRET ratio above about 2000; inactive means the rest.

SMILES	SRC2 TRFRET art	PPARg SRC-2 ag	PPARg SRC1 recr	SRC1 TRFRET art	PPARg SRC3 recr	SRC3 TRFRET art
Cc1nc2oc3ccc(F)cc3c(=O)c2cc1C(=O)NC(C)(C)C	.	.	.	.	.	.
COc1cccc(C2C(C(=O)c3ccco3)=C(O)C(=O)N2CCN(C)C)c1OC (stereo unspecified)	.	.	.	.	.	.
Cc1cc2cc(CNC(=O)c3ccc(S(=O)(=O)N(C)C)cc3)ccc2n1C	2108	.	.	/	.	/
COc1cccc(-c2nn(-c3ccccc3)cc2C(=O)OCC(=O)Nc2ncc(Cl)cc2Cl)c1	2626	.	.	2559	.	3059
COc1cnn(-c2ccccc2)c(=O)c1SCc1ccc(Cl)cc1Cl	.	.	.	/	.	/
CC(=O)N(c1ccc(C)cc1)S(=O)(=O)c1ccc(Cl)cc1	.	.	.	.	.	.
COc1ccc(-n2c(SCCC#N)nnc2-c2cc(Cl)ccc2OC)cc1Cl	2116	.	.	/	.	/
COc1ccc(N2C(=O)/C(=C/c3ccc([N+](=O)[O-])cc3)N=C2C)cc1	.	.	.	.	.	.
CCOC(=O)CC1COCCN1Cc1cn(C)nc1-c1ccccc1F (stereo unspecified)	.	.	.	.	.	.
CSc1nc(SCC(=O)NCc2ccco2)c2c3c(sc2n1)COC(C)(C)C3	.	.	.	.	.	.
Cc1sc(NC(=O)Cc2ccc3c(c2)OCO3)nc1-c1ccc2c(c1)CCN2C(=O)c1ccc(F)cc1	.	.	.	.	.	2623
Cc1nc(N2CCCCC2)c2c(-c3cccs3)csc2n1	.	.	.	.	.	.
CC(C)OC(=O)CSc1nc2cc3c(cc2cc1C#N)OCO3	.	.	54	/	.	/
CCOC(=O)c1c(NC(=O)Cc2cccs2)sc(C(=O)NC2CCCC2)c1C	.	.	.	/	34.5	/
CCOc1cccc2cc(C(=O)Nc3cc(C)on3)c(=O)oc12	.	.	38	/	.	/
Cc1csc(NC(=O)CSc2nncc(=O)n2N)n1	.	.	.	.	.	.
COc1ccc(C(=O)Nc2scc(-c3ccc(Cl)cc3Cl)c2C(N)=O)cc1	1986	.	.	/	.	/
Cc1cc(C)c(S(=O)(=O)NCc2ccc3c(c2)cc(C)n3C)c(C)c1	2083	.	.	/	.	/
CCOC(=O)CSC(=S)NC(=O)c1ccc(OC)cc1	1985	.	.	2487	.	.
O=C(O)c1cc(-c2cccs2)nn1-c1cccc(Cl)c1	.	.	.	.	.	.
Cc1ccc(-c2nnc(SCC(=O)N/N=C/c3ccc(C)s3)n2-c2ccccc2)cc1	.	.	.	.	.	.
Cc1cccc(NC(=O)CSc2ncnc3c2oc2ccccc23)c1	.	.	.	/	.	/
CC1CC(C)(C)NC(=S)N1CCCC(=O)N1CCN(c2ccccc2F)CC1 (stereo unspecified)	.	.	.	2350	.	.
O=C(Nc1ccc2oc(-c3ccc4ccccc4c3)nc2c1)c1ccc2c(c1)OCCO2	.	.	27	/	.	/
CC(=O)c1sc(NC(=O)c2ccc(C)c(C)c2)nc1C	.	.	.	.	.	.
SMILES	SRC2 TRFRET art	PPARg SRC-2 ag	PPARg SRC1 recr	SRC1 TRFRET art	PPARg SRC3 recr	SRC3 TRFRET art
N#CC1=C(N)OC2=C(CCC/C2=C/c2ccoc2)C1c1ccoc1 (stereo unspecified)	.	.	.	/	30.9	/
CCN(CC)c1ccc(N=Cc2ccc(N(CC)CC)cc2O)cc1	.	27	.	/	41	/
CCOC(=O)CC(=O)CSc1nc(-c2ccccc2)cc(-c2ccccc2)c1C#N	2021	.	.	.	.	2399
O=C(COC(=O)c1ccccc1O)Nc1ncc(Cl)cc1Cl	.	.	.	.	.	.
Cc1ccc(Sc2c(C=O)c3ccccc3n2C)cc1	.	.	.	/	.	/
Cn1c(=O)c2[nH]c(-c3ccccc3)c(O)c2n(C)c1=O	.	.	.	2338	.	.
CCOC(=O)c1ccc2c(c1)n(CC)c(C)[n+]2CC	.	.	.	.	.	.
C/C(=N\Nc1nc2ccccc2[nH]1)c1ccc(C)o1	.	.	.	.	.	2059
COC(=O)c1cccc(NC(=O)/C=C/c2cccc([N+](=O)[O-])c2)c1	.	.	.	/	.	/
O=S(=O)(c1ccc(Cl)c(C(F)(F)F)c1)N1CCN(c2ccccn2)CC1	.	.	.	.	.	.
O=C(CSc1ncnc2c1nnn2-c1ccc(F)cc1)NCc1ccco1	.	23	.	/	.	/
Cc1cc(C)n2c(nc3ccccc32)c1C(=O)NCc1ccccc1	.	.	.	.	.	.
CCOC(=O)C1=C(C)Nc2ccccc2N=C1NC(=O)C(c1ccccc1)c1ccccc1	.	.	.	.	.	2077
FC(F)(F)c1nnc2c(Sc3ccc(Cl)cc3)nc3ccccc3n12	.	.	31.8	/	.	/
CCc1nnc(NC(=O)C(CC)c2ccccc2)s1 (stereo unspecified)	.	.	.	.	.	.
O=C(/C=C/c1ccc(Br)cc1)c1ccc(NC(=O)c2ccco2)cc1	5699	.	.	2646	.	14077
O=C(CSc1nnc(-c2cccs2)n1-c1ccccc1)N1CCc2ccccc21	.	.	30	/	.	/
CC(=O)c1nn(-c2cccc(Br)c2)cc1C(=O)c1ccc(Cl)cc1	.	.	.	.	.	.
Cc1ccc2nc(-c3ccc(NC(=O)CCS(=O)(=O)c4ccccc4)cc3)sc2c1	.	.	.	.	.	2301
O=C(O)C1CCC(Cn2c(SCc3cc(=O)n4cc(Br)ccc4n3)nc3ccsc3c2=O)CC1 (stereo unspecified)	.	.	.	.	.	2459
CSc1nc(SCC(=O)NC(c2ccccc2)c2ccccc2)c2c3c(sc2n1)CN(C)CC3	2069	.	.	/	.	/
S=C(c1ccc(-c2cccc(Cl)c2)o1)N1CCCCC1	.	.	.	2350	.	.
Cc1cccc(N2CCN(C(=S)c3ccc(-c4ccccc4[N+](=O)[O-])o3)CC2)c1	.	.	.	.	.	.
Oc1ccc(NCc2ccccc2OCc2ccccc2)cc1	2166	28.8	.	.	.	.
Cc1ccc(C(=O)NCCc2ccc(S(=O)(=O)N3CCCC3)cc2)cc1	.	.	.	.	.	.
O=C(O)c1ccccc1C(=O)c1ccc(Br)s1	.	.	.	.	.	.
O=S(=O)(NC(=S)NC1CCCCC1)c1ccccc1	.	.	.	.	.	.
COCCNC(=S)NNC(=O)c1ccc(-n2cnnn2)cc1	.	.	.	.	.	.
C/C(=C\C(=O)c1sccc1Cl)N(C)C	.	.	.	.	.	.
COc1ccc(-c2cc(-c3cccs3)c(C#N)c(SCC(=O)NCc3ccccc3OC)n2)cc1	.	.	27.3	/	.	/
